# In PubChem BioAssay:
# Active and inactive are the calls of the source.
# Key:
# [1] = test system: Wnt5a (protein binding on small-molecule microarray); test: Wnt5a binders on small-molecule microarray, primary screen, biophysical, 635/667 nm fluorescence (AID 1142); conditions: 635 nm fluorescence, higher = more signal;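 also: fluorescence read at 667 nm with signal to noise per printed feature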
# [2] = cell viability in Huh7 cells, primary screen, cytotoxicity control for HCV replication inhibitor project, CellTiter-Glo luminescence, basal, 48 h (AID 1143); conditions: Huh7 HCV replicon, higher = more signal, called active from +8 up or from −8 down;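 also: Huh7 hepatoma cells carrying a hepatitis C replication reporter with no stimulus; test concentration not given here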
# [3] = CREB reporter modulators without forskolin, primary screen, cell-based, PC12, CRE-LacZ reporter, unstimulated (AID 1145); conditions: no forskolin, luminescence, 4.5 h, higher = more signal, called active from +8 up or from −8 down
# [4] = CREB reporter modulators under forskolin, primary screen, cell-based, PC12, CRE-LacZ reporter, forskolin-stimulated (AID 1146); conditions: luminescence, 4.5 h, higher = more signal, called active from +8 up or from −8 down;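 also: PC12 cells with 6xCRE LacZ reporter stimulated by forskolin 10 µM; beta-galactosidase reporter signal reflecting CREB driven transcription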
# [5] = biological target: Streptavidin (Streptomyces avidinii) (UniProt P22629); test: streptavidin binders on small-molecule microarray, primary screen, artefact control for SMM compound annotation, biophysical, 635/667 nm fluorescence (AID 1147); conditions: streptavidin binding, higher = more signal;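 also: signal reflects streptavidin binding to arrayed compounds as a control protein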
# [6] = small-molecule binders of probe aInhba, primary screen, biochemical, small-molecule microarray, 635/667 nm fluorescence (AID 1148); conditions: higher = more signal;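 also: score merges 667nm spot fluorescence with signal-to-noise for antibody binding to printed compounds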
# Torsin-1A (Homo sapiens) [7] = biological target: Torsin-1A (Homo sapiens) (UniProt O14656); test: torsin A binders from cell lysate, primary screen, small-molecule microarray, wild-type, 635/667 nm (AID 1149); conditions: COS7 hTOR1A-WT lysate, 635 nm fluorescence, higher = more signal
# Torsin-1A (Homo sapiens) [8] = biological target: Torsin-1A (Homo sapiens) (UniProt O14656); test: small-molecule binders of mutant TOR1A in lysate, primary screen, cell lysate, small-molecule microarray, COS7 lysate, 635/667 nm fluorescence (AID 1150); conditions: COS7 hTOR1A mutant lysate, 635 nm fluorescence, higher = more signal;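 also: score pools 667 nm emission and signal to noise measuring lysate protein binding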
# [9] = test system: Sonic hedgehog protein (Shh); test: small-molecule binders of Shh protein, primary screen, biochemical, small-molecule microarray, 635/667 nm fluorescence (AID 1151); conditions: small-molecule microarray binding, 635 nm fluorescence; higher = more signal;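 also: Shh protein binding to compounds spotted on small-molecule microarray slides; score combines spot fluorescence intensity with signal-to-noise across triplicate slides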
# [10] = E. coli DRC41 culture turbidity changes, primary screen, E. coli filamentation inducer project, strain DRC41, OD650, 48 h (AID 1152);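 also: E. coli MC1000 strain DRC41 lacking acrAB efflux pump and sulA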; conditions: E. coli DRC41 (acrAB sulA), higher = more signal, called active from +8 up or from −8 down
# [11] = small-molecule binders of probe aLefty1, primary screen, biochemical, small-molecule microarray, 635/667 nm fluorescence (AID 1153); conditions: higher = more signal;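 also: score merges spot fluorescence with signal-to-noise ratio from the scanned slide images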
# [12] = PSAC antagonists in infected red cells, primary screen, cell-based, P. falciparum Indochina, OD700, 1 h (AID 1154); conditions: P. falciparum Indochina infected RBC osmotic lysis, higher = more signal, called active from +8 up or from −8 down
# [13] = PSAC antagonists in infected red cells, primary screen, cell-based, P. falciparum Indochina, OD700, 2 h (AID 1155);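 also: lysis reports solute entry through the parasite surface anion channel PSAC; channel blockers reduce lysis of infected cells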; conditions: P. falciparum Indochina infected erythrocytes, osmotic lysis OD700; higher = more signal, called active from +8 up or from −8 down
# [14] = osmotic lysis modulators in infected erythrocytes, primary screen, PSAC antagonist project, cell-based, P. falciparum Indochina, OD700, 3 h (AID 1156); conditions: higher = more signal, called active from +8 up or from −8 down
# [15] = PSAC antagonists in infected red cells, primary screen, cell-based, P. falciparum Indochina, OD700, 18 h (AID 1157); conditions: P. falciparum Indochina infected erythrocytes, osmotic lysis OD700, 18 h; higher = more signal, called active from +8 up or from −8 down
# [16] = modulators of S6 phosphorylation in cells, primary screen, cell-based, A549, cytoblot, luminescence, serum-stimulated (AID 1158); conditions: A549 phospho-S6 cytoblot, 5 h, higher = more signal;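 also: serum-stimulated A549 lung adenocarcinoma cells; signal is phosphorylated S6 detected by cytoblot immunostaining with HRP secondary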
# [17] = biological target: NADPH oxidase 2 (Homo sapiens) (UniProt P04839); test: NOX2-dependent H2O2 signal modulators, primary screen, NOX inhibitor project, cell-based, HEK293-NOX2, PMA-stimulated, Amplex Red fluorescence (AID 1159); conditions: 45 min, higher = more signal, called active from +8 up or from −8 down; also: test concentration not given here
# [18] = biological target: NADPH oxidase 4 (Homo sapiens) (UniProt Q9NPH5); test: NOX4-dependent H2O2 signal modulators, primary screen, NOX inhibitor project, cell-based, HEK293-NOX4, tetracycline-induced, Amplex Red fluorescence (AID 1160); conditions: 45 min, higher = more signal, called active from +8 up or from −8 down
# [19] = biological target: NADPH oxidase 5 (Homo sapiens) (UniProt Q96PH1); test: NOX5-dependent H2O2 signal modulators, primary screen, NOX inhibitor project, cell-based, HEK293-NOX5, Amplex Red fluorescence (AID 1161); conditions: HEK293-NOX5, ionomycin, 45 min, higher = more signal
# [20] = A549 cell viability effects, profiling panel, calcein-AM fluorescence, 48 h, basal (AID 1162); conditions: higher = more signal; also: test concentration not given here
# Chain of NADPH oxidase 5 (Homo sapiens) (Q96PH1 whole entry, looked up): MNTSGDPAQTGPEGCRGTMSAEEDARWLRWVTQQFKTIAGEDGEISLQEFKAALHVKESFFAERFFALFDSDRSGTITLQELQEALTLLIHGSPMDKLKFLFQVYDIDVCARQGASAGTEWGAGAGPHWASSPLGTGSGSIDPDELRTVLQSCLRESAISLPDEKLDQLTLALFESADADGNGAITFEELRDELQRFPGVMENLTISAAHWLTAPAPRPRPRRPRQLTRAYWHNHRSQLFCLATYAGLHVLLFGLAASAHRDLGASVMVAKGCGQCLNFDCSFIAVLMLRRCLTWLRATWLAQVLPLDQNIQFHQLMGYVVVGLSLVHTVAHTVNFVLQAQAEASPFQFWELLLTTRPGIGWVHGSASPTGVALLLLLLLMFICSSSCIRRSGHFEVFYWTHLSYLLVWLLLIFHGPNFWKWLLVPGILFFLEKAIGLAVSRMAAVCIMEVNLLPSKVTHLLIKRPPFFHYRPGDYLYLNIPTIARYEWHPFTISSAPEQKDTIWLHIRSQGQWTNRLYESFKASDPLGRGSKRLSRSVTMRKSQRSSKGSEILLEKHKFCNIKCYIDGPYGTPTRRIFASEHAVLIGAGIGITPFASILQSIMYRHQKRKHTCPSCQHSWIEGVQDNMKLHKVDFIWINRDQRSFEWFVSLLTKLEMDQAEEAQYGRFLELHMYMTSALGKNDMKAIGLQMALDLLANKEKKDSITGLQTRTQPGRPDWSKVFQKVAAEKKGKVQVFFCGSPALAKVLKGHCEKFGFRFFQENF
# Chain of Streptavidin (Streptomyces avidinii) (P22629 whole entry, looked up): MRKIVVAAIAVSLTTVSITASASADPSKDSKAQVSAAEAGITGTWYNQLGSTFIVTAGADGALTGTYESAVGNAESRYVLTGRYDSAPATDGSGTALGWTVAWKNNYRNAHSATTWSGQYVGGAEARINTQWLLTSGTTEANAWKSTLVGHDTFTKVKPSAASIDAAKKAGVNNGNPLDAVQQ
# Chain of NADPH oxidase 2 (Homo sapiens) (P04839 whole entry, looked up): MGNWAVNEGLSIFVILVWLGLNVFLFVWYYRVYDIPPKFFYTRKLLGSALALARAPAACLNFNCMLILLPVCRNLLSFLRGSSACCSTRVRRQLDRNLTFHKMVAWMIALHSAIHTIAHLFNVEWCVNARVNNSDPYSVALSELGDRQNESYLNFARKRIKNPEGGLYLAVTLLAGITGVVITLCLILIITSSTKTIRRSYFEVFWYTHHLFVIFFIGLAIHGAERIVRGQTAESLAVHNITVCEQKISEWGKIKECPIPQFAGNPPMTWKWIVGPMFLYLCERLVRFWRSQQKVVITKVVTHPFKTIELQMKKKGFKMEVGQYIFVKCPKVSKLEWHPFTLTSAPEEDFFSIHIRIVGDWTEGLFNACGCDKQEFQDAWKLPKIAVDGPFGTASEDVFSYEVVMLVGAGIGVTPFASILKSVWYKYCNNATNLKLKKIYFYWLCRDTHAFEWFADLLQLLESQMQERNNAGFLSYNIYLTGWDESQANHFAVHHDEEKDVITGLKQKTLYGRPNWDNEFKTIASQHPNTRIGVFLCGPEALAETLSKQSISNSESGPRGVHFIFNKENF
# Chain of NADPH oxidase 4 (Homo sapiens) (Q9NPH5 whole entry, looked up): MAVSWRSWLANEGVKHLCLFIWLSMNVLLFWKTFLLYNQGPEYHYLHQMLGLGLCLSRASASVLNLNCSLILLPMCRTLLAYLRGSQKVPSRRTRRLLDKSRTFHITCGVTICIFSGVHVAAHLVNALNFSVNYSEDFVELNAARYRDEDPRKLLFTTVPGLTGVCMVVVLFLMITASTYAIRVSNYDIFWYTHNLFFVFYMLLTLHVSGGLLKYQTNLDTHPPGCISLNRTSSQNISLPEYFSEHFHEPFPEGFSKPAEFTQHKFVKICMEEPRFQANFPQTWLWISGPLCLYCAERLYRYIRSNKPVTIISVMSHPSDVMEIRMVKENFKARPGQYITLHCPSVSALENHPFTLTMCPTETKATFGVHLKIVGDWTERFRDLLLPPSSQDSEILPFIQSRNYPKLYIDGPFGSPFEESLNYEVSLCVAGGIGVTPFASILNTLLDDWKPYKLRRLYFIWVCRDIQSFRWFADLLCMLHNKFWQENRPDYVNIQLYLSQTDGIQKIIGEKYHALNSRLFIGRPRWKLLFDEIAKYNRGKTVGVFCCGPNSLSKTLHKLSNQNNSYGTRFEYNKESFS
# Chain of Torsin-1A (Homo sapiens) (O14656 whole entry, looked up): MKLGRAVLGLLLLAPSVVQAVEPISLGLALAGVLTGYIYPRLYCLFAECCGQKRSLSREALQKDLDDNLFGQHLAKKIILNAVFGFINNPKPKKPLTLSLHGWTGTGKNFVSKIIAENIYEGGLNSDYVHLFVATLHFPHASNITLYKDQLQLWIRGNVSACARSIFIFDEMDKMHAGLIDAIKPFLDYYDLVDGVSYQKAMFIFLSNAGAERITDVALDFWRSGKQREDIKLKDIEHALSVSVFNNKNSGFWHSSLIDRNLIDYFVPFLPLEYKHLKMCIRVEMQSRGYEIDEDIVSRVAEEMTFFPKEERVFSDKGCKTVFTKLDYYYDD
structure (smiles),measurement,setting,value
O=C1c2ccccc2C(=O)c2cc([C@H]3Oc4ccccc4S(=O)(=O)N4CCC[C@@H]34)ccc21,composite z-score,[1],-0.0879
same,z-score,[2],-4.31 (inactive)
same,z-score,[3],4.29 (inactive)
same,z-score,[4],-1.21 (inactive)
same,composite z-score,[5],-0.615
same,composite z-score,[6],-0.0079
same,composite z-score,Torsin-1A (Homo sapiens) [7],-0.474
same,composite z-score,Torsin-1A (Homo sapiens) [8],-0.122
same,composite z-score,[9],-0.441
same,z-score,[10],3.11 (inactive)
same,composite z-score,[11],-0.0625
same,z-score,[12],8.47 (active)
same,z-score,[13],0.452 (inactive)
same,z-score,[14],0.544 (inactive)
same,z-score,[15],-1.29 (inactive)
same,z-score,[16],1.1
same,z-score,[17],0.0288 (inactive)
same,z-score,[18],-1.18 (inactive)
same,z-score,[19],0.489
same,z-score,[20],0.326
COCCOC(=O)N1C(=O)[C@@]2(c3cc(C#CC4(O)CCCCCC4)ccc31)[C@H](C(=O)NC[C@H](O)c1ccccc1)[C@H]1C(=O)O[C@H](c3ccccc3)[C@H](c3ccccc3)N1[C@@H]2c1ccccc1OCCO,composite z-score,[1],0.393
same,z-score,[2],-5.32 (inactive)
same,z-score,[3],-0.203 (inactive)
same,z-score,[4],-0.464 (inactive)
same,composite z-score,[5],0.637
same,composite z-score,[6],0.0393
same,composite z-score,Torsin-1A (Homo sapiens) [7],0.821
same,composite z-score,Torsin-1A (Homo sapiens) [8],0.709
same,composite z-score,[9],1.9
same,z-score,[10],1.5 (inactive)
same,composite z-score,[11],0.223
same,z-score,[12],2.13 (inactive)
same,z-score,[13],1.55 (inactive)
same,z-score,[14],-0.535 (inactive)
same,z-score,[15],0.922 (inactive)
same,z-score,[16],0.632
same,z-score,[17],1.82 (inactive)
same,z-score,[18],-0.729 (inactive)
same,z-score,[19],0.85
same,z-score,[20],0.463
CC(C)[C@@H](C(=O)O)n1cc(-c2ccccn2)nn1,composite z-score,[1],-0.267
same,z-score,[2],0.715 (inactive)
same,z-score,[3],-0.201 (inactive)
same,z-score,[4],0.159 (inactive)
same,composite z-score,[5],0.62
same,composite z-score,[6],0.202
same,composite z-score,Torsin-1A (Homo sapiens) [7],0.417
same,composite z-score,Torsin-1A (Homo sapiens) [8],0.567
same,composite z-score,[9],0.673
same,z-score,[10],2.01 (inactive)
same,composite z-score,[11],-0.0559
same,z-score,[12],-0.0828 (inactive)
same,z-score,[13],0.0486 (inactive)
same,z-score,[14],0.322 (inactive)
same,z-score,[15],0.0401 (inactive)
same,z-score,[16],0.0264
same,z-score,[17],-0.847 (inactive)
same,z-score,[18],0.242 (inactive)
same,z-score,[19],-0.24
same,z-score,[20],-0.137
CO[C@H]1O[C@H](CO)[C@@H](OC(=O)Nc2ccccc2)[C@H](OC(=O)Nc2ccccc2-c2ccccc2)[C@@H]1OC(=O)Nc1ccccc1-c1ccccc1,composite z-score,[1],0.36
same,z-score,[2],-5.22 (inactive)
same,z-score,[3],0.204 (inactive)
same,z-score,[4],-0.446 (inactive)
same,composite z-score,[5],1.44
same,composite z-score,[6],0.329
same,composite z-score,Torsin-1A (Homo sapiens) [7],1.17
same,composite z-score,Torsin-1A (Homo sapiens) [8],0.806
same,composite z-score,[9],2.03
same,z-score,[10],1.33 (inactive)
same,composite z-score,[11],1.29
same,z-score,[12],2.57 (inactive)
same,z-score,[13],0.116 (inactive)
same,z-score,[14],-0.358 (inactive)
same,z-score,[15],-2.03 (inactive)
same,z-score,[16],1.01
same,z-score,[17],2.2 (inactive)
same,z-score,[18],0.697 (inactive)
same,z-score,[19],0.306
same,z-score,[20],-1.01
COCCOC(=O)N1C(=O)[C@@]2(c3ccccc31)[C@H](C(=O)Nc1nc3ccccc3s1)[C@H]1C(=O)O[C@H](c3ccccc3)[C@H](c3ccccc3)N1[C@@H]2c1ccc(O)cc1,composite z-score,[1],0.418
same,z-score,[2],-3.59 (inactive)
same,z-score,[3],-0.199 (inactive)
same,z-score,[4],-0.395 (inactive)
same,composite z-score,[5],0.511
same,composite z-score,[6],0.263
same,composite z-score,Torsin-1A (Homo sapiens) [7],0.815
same,composite z-score,Torsin-1A (Homo sapiens) [8],-0.06
same,composite z-score,[9],2.07
same,z-score,[10],2.37 (inactive)
same,composite z-score,[11],0.577
same,z-score,[12],10.9 (active)
same,z-score,[13],5 (inactive)
same,z-score,[14],1.67 (inactive)
same,z-score,[15],2.06 (inactive)
same,z-score,[16],1.92
same,z-score,[17],-0.333 (inactive)
same,z-score,[18],-0.395 (inactive)
same,z-score,[19],1.28
same,z-score,[20],0.751
C=CCC(OC(C)=O)[C@@H]1[C@@H](N(Cc2cccc3ccccc23)C(=O)Cc2ccc(OC)cc2)c2cc(OCCCO)ccc2N1C(=O)Cc1ccc(OC)cc1 (stereo not given in full),composite z-score,[1],-0.143
same,z-score,[2],-0.627 (inactive)
same,z-score,[3],1.78 (inactive)
same,z-score,[4],-1.2 (inactive)
same,composite z-score,[5],0.131
same,composite z-score,[6],-0.0986
same,composite z-score,Torsin-1A (Homo sapiens) [7],0.271
same,composite z-score,Torsin-1A (Homo sapiens) [8],-0.482
same,composite z-score,[9],0.0188
same,z-score,[10],2.17 (inactive)
same,composite z-score,[11],0.051
same,z-score,[12],1.62 (inactive)
same,z-score,[13],0.317 (inactive)
same,z-score,[14],0.119 (inactive)
same,z-score,[15],0.506 (inactive)
same,z-score,[16],0.623
same,z-score,[17],0.459 (inactive)
same,z-score,[18],-0.451 (inactive)
same,z-score,[19],2.4
same,z-score,[20],1.25
CC(C)C[C@@H]1NC(=O)[C@@]23C(=O)N[C@@H](Cc4ccccc4)C2[C@H](C)[C@@]2(C)O[C@H]2C3/C=C/CC/C=C/CNC(=O)[C@@H](C)NC1=O (stereo not given in full),composite z-score,[1],0.298
same,z-score,[2],-2.4 (inactive)
same,z-score,[3],2.03 (inactive)
same,z-score,[4],-1.16 (inactive)
same,composite z-score,[5],0.0315
same,composite z-score,[6],-0.16
same,composite z-score,Torsin-1A (Homo sapiens) [7],0.418
same,composite z-score,Torsin-1A (Homo sapiens) [8],-0.0123
same,composite z-score,[9],1.78
same,z-score,[10],2.61 (inactive)
same,composite z-score,[11],-0.0984
same,z-score,[12],1.31 (inactive)
same,z-score,[13],0.548 (inactive)
same,z-score,[14],0.224 (inactive)
same,z-score,[15],0.5 (inactive)
same,z-score,[16],0.595
same,z-score,[17],0.649 (inactive)
same,z-score,[18],0.24 (inactive)
same,z-score,[19],-0.181
same,z-score,[20],0.421
COCCOC(=O)N1C(=O)[C@@]2(c3cc(C#CC4(O)CCCCCC4)ccc31)[C@H](c1ccccc1OCCO)N1[C@H](c3ccccc3)[C@H](c3ccccc3)OC(=O)[C@H]1[C@@H]2C(=O)Nc1nc2ccccc2s1,composite z-score,[1],0.478
same,z-score,[2],-4.73 (inactive)
same,z-score,[3],0.802 (inactive)
same,z-score,[4],-1.05 (inactive)
same,composite z-score,[5],0.16
same,composite z-score,[6],-0.0468
same,composite z-score,Torsin-1A (Homo sapiens) [7],1.2
same,composite z-score,Torsin-1A (Homo sapiens) [8],0.663
same,composite z-score,[9],1.52
same,z-score,[10],2.49 (inactive)
same,composite z-score,[11],-0.105
same,z-score,[12],3.33 (inactive)
same,z-score,[13],0.299 (inactive)
same,z-score,[14],0.851 (inactive)
same,z-score,[15],-0.515 (inactive)
same,z-score,[16],1.02
same,z-score,[17],1.27 (inactive)
same,z-score,[18],-0.694 (inactive)
same,z-score,[19],0.339
same,z-score,[20],-0.997
CC(C)(C)OC(=O)CC[C@@]1(C(=O)N2CCOCC2)N=C(c2ccc(OCCCO)cc2)O[C@@H]1c1ccccc1,composite z-score,[1],0.674
same,z-score,[2],-1.77 (inactive)
same,z-score,[3],1.56 (inactive)
same,z-score,[4],-0.257 (inactive)
same,composite z-score,[5],0.3
same,composite z-score,[6],0.182
same,composite z-score,Torsin-1A (Homo sapiens) [7],1.38
same,composite z-score,Torsin-1A (Homo sapiens) [8],1.46
same,composite z-score,[9],-0.0953
same,z-score,[10],1.79 (inactive)
same,composite z-score,[11],0.951
same,z-score,[12],20.8 (active)
same,z-score,[13],3.95 (inactive)
same,z-score,[14],0.794 (inactive)
same,z-score,[15],-0.73 (inactive)
same,z-score,[16],1.12
same,z-score,[17],-0.261 (inactive)
same,z-score,[18],-0.961 (inactive)
same,z-score,[19],-0.0438
same,z-score,[20],0.343
